# IP6K1 inhibitor = inhibitors of human IP6K1; Q92551; IP6K1 kinase, ADP-Glo luminescence, 2 h; hits give low values; activity change, % (series mostly up to about 58 µM); 0.81% of 140,000 active; in the data active = activity change below about -25%; also: % is scaled to controls: 0 for no effect and ±100 for the full control effect
#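 ADP-Glo luminescence measures ADP made by human IP6K1 during a 2 h RT reaction with ATP/IP6 (mix at 1.3 mM/130 uM); top library doses 57.5 and 19.1 uM final.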
# KDM5B inhibitor = blocks human KDM5B histone demethylase activity; Q9UGL1; KDM5B demethylase, FDH-coupled NADH fluorescence (FDH is formaldehyde dehydrogenase); Potency, µM (highest dose often 57.7 µM), most hits filed as inhibitors; 2.6% of 220,000 active; AID 1347165; also: potency is read from the fitted curve at half-maximal effect; 0% is about no effect; nearly all actives have a fitted effect of over 70% in size
# Target sequence (Q9UGL1 whole entry, looked up): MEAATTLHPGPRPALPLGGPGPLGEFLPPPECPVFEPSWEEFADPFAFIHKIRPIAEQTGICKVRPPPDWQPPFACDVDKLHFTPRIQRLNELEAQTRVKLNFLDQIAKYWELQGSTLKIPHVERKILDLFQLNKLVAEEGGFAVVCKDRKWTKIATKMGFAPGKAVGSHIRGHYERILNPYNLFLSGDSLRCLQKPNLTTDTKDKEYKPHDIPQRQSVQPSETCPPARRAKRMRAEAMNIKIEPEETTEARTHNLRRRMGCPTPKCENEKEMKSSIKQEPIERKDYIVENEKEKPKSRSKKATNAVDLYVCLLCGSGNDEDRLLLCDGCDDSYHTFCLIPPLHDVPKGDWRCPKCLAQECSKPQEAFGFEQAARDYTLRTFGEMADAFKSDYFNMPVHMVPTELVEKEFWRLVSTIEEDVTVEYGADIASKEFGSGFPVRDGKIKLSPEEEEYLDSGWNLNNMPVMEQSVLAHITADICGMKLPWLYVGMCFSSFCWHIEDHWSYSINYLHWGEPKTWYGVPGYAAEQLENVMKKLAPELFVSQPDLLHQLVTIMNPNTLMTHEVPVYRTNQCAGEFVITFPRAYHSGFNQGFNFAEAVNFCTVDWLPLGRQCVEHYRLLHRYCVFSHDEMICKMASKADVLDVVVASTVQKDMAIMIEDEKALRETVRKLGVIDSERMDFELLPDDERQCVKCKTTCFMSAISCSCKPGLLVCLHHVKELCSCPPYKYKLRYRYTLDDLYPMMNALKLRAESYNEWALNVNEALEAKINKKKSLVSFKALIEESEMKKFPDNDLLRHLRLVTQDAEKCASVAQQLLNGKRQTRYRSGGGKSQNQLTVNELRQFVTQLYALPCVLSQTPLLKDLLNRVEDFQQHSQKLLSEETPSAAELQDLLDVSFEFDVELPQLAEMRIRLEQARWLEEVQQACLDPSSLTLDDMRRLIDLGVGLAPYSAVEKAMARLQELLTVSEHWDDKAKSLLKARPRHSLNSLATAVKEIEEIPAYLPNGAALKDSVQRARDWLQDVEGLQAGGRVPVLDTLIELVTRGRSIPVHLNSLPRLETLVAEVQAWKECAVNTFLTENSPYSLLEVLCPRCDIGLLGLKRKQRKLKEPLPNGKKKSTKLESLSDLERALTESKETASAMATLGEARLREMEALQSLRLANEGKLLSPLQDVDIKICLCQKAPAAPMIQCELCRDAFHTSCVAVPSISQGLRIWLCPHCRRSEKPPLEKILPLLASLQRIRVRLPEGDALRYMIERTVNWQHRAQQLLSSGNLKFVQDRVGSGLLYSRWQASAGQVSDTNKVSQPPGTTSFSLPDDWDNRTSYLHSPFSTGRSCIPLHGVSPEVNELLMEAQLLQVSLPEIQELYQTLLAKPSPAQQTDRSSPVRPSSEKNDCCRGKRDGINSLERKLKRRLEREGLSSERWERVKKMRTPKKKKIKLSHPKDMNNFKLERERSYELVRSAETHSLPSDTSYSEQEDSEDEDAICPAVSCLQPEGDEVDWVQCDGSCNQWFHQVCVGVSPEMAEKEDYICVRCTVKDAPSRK
#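 KDM5BΔAP (200 nM final) in 50 mM HEPES pH 7.5, 0.01% Tween-20 was preincubated 10 min at RT with compound over a concentration range. Substrate mix (H3K4me3 12.5 µM, α-KG 25 µM, Fe²⁺, ascorbate, NAD⁺, FDH) was added, and NADH fluorescence change over 30 min gave dose-response curves.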
# SNCA viab count = cell viability loss counter-screen; AID 1671193; HEK-293-SNCA-luc viability, GF-AFC fluorescence, 24 h; Potency, µM (highest dose often 57.1 µM), for inactives: top-dose activity change, negative = cytotoxicity, usual class: cytotoxic; 0.12% of 150,000 active;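 also: potency is read from the fitted curve at half-maximal effect; 0% = DMSO-treated cells and -100% = medium-only wells without cells; nearly all actives have a fitted effect of over 30% in size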
#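 HEK-293-SNCA-luc cells (1500/well) plated 24 h, then exposed 24 h to a dilution series; GF-AFC added 30 min at 37C, fluorescence 405/540 nm; normalised to medium-only and DMSO wells, Hill fit.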
# SNCA expr inhib = SNCA gene expression inhibition | Potency, µM (top dose mostly 57.2 µM), for the others: top-dose activity change, negative = inhibition, hits mostly inhibitors | HEK-293 SNCA-luciferase knock-in, luminescence, 24 h | 0.17% of 140,000 active | AID 1671194;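 also: potency is read from the fitted curve at half-maximal effect; plate controls were DMSO cells for no effect and cell-free wells for full effect; nearly all actives have a fitted effect of over 45% in size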
# An asterisk follows results filed as active; i = inactive; ? = inconclusive; nt = no result shown; + = active, no number; [ ] = dose if it differs, or a comment. The list is not random: actives were taken first. Their share in the collection is about 2.8%. Unless noted, calls follow the shape of the dose curve; as a rule, active = well fitted curve in the direction sought with a large enough effect; inconclusive = small, poorly fitted or top-dose-only effect, or another doubt; inactive = no such curve, though single readings can be large; an effect the other way counts as inactive or inconclusive.
SMILES,IP6K1 inhibitor,KDM5B inhibitor,SNCA viab count,SNCA expr inhib
CNS(=O)(=O)c1cccc(C(=O)NCC2(c3ccccc3)CCC2)c1,nt,i,nt,nt
CN1CCc2c([nH]c3ccccc23)C12CCN(C(=O)c1ccsc1)CC2,-3,?,1%[12.5 µM],31%
O=C1c2cnc(-c3ccc(Oc4ccccc4)cc3)nc2OCCN1CC1CC1,2,35µM*,?,?
CCCC(=O)N1CCCN(C(C)C(=O)Nc2ccccc2Cl)CC1 (centres undefined),nt,i,nt,nt
C#CCNC(=O)c1nc(-c2ccc([S+](C)(=O)[O-])cc2)c2cnccn12,-4,+,21%,-2%
CC(C)c1noc(-c2cccn3c(CNC(=O)c4ccc(Cl)cc4)nnc23)n1,5,25µM*,-8%,-27%
Cc1ccc(C(=O)N2CCCC3(C2)Nc2cccnc2NC3=NCc2ccccc2)cn1 (centres undefined),1,28µM*,-13%,-25%
O=C(C1CCCC1)N1CCCN(c2nc3ncccc3o2)CC1,-14,28µM*,-1%[87.6 µM],-16%[87.6 µM]
O=C(Nc1ccccc1)N1CCC(Oc2ccccc2-c2nc(-c3ccccc3)no2)C1 (centres undefined),-8,32µM*,-29%,-23%
Cc1noc(C)c1-c1cc2c(cc(C)n2C)c(-c2cccc(O)c2)n1,-14,?,10%[87.6 µM],39%[87.6 µM]
O=C(N[C@@H]1C[C@H](Cn2cc(CN3CCS(=O)(=O)CC3)nn2)[C@@H](O)[C@H]1O)C1CCCC1,-4,?,2%,17%
OC(CNc1nccc(-c2cccnc2)n1)COc1ccc(Cl)cc1 (centres undefined),-5,?,7%,-9%
O=C1c2ccccc2S(=O)(=O)N1Cc1nc(-c2ccc(F)cc2)cs1,nt,i,nt,nt
Cn1ncc2c(C(=O)CCc3ccc(F)cc3)cc(-c3ccc(Cl)cc3Cl)nc21,-6,nt,-15%,-11%
Cc1ccc(C)c(C(=O)NCc2nnc3c(-c4nc(C5CC5)no4)cccn23)c1,8,25µM*,4%,-7%
CC(C)(C)C(=O)Nc1ccc(-c2nc3ccccc3s2)cc1,-6,i,-9%,1.4µM*
COCc1cn(C[C@H]2C[C@@H](NCc3cccnc3)[C@H](O)[C@@H]2O)nn1,5,35µM*,-3%[87.6 µM],?
CCOc1ccc(C(=O)NC(C)C(=O)N2CCN(c3ccccn3)CC2)cc1 (centres undefined),2,?,6%,4%
CCOc1cc2c(cn1)NCCN(Cc1ccc3[nH]ccc3c1)C2,-17,28µM*,6%[87.6 µM],11%[87.6 µM]
COCC(=O)N[C@H]1CO[C@H]2[C@@H]1OC[C@@H]2Nc1nccc(-c2cccc(C#N)c2)n1,-11,?,2%[87.6 µM],2%[87.6 µM]
CC1=C[C@@H](CNCc2cccnc2)[C@H](C(C)C)C[C@H]1Cc1nnc(-c2ccccc2)o1,-9,i,?,?
Cc1c(Cl)cccc1NC(=O)C(C)N1CCC(C(=O)NCc2ccccc2)CC1 (centres undefined),nt,i,nt,nt
CC(C)S(=O)(=O)NCC1CN(CC2CC2)CC12CCCCC2 (centres undefined),18,nt,-13%,-10%
COc1ccc(-c2cc(C(=O)O)cc(S(=O)(=O)N3CCN(C)CC3)c2)cc1,8,16µM*,1%,27%
COc1ccccc1-c1nccc2c(=O)cc(-c3ccccn3)oc12,-17,?,-16%[87.6 µM],?
SMILES,IP6K1 inhibitor,KDM5B inhibitor,SNCA viab count,SNCA expr inhib
Cc1nc2ncccn2c1C(=O)N1CCn2nc(CO)cc2C1,-11,32µM*,3%,15%
COc1ccc(C(=O)NCCn2ccn3nc(-c4ccc(C)c(C)c4)cc3c2=O)cc1,-2,18µM*,-14%,63%
CCC1(CC)Cc2ccccc2C(NC(=O)NC2CCCC2)=C1C#N,nt,i,nt,nt
Cc1nc2ccc(C(=O)NC(C(=O)O)c3c(C)n[nH]c3C)cc2[nH]1 (centres undefined),11,i,-1%,32%
Cc1ccccc1-n1cc(-c2ccnc(NC(C)Cc3ccncc3)n2)cn1 (centres undefined),-8,25µM*,?,?
C#CCNC(=O)c1nc(-c2ccc(Cl)cc2)c2ccccn12,11,32µM*,-3%[87.6 µM],116%[87.6 µM]
CN(C)c1ccc(CN2CCC3(CC2)CC(=O)c2ccccc2O3)cc1,8,i,-9%,25%
O=C1[C@@H]2C[C@@H](CN2Cc2ccccc2)Oc2ccccc2N1CC1CC1,9,i,-7%[87.6 µM],7%[87.6 µM]
COc1cccc([C@H]2CN(C(=O)c3c(C)nn4c(C)cc(C)nc34)C[C@@H]2N)c1,-11,28µM*,0%,2%
CC(C)C[C@H](NC(=O)CNC(=O)c1cc(Cl)ccc1Cl)B(O)O,nt,nt,?,0.54µM*
O=C(Cc1cccc(Cl)c1)NC1CCN(c2cc(-c3cccs3)[nH]n2)C1 (centres undefined),10,4µM*,-3%,2%
C#CCNC(=O)c1nc(-c2c(C)cccc2C)c2ccccn12,5,40µM*,7%[87.6 µM],23%[87.6 µM]
CCc1noc(-c2ccn3c(CNC(=O)c4cc(F)ccc4F)nnc3c2)n1,-6,i,-6%,6%
O=C(Nc1ccc(Cl)cc1Cl)N1CCc2[nH]c3ccc(F)cc3c2C1,-8,32µM*,?,-9%
O=C1CO[C@H]2CN(Cc3ccncc3)C[C@H]2N1Cc1ccc(F)cc1,-11,35µM*,0%[87.6 µM],15%[87.6 µM]
COCc1ccc2c(c1)c(OC(C)(C)C(=O)NC1CCN(C)CC1)nn2CCC(C)C,-8,35µM*,-1%[87.6 µM],2%[87.6 µM]
CC(C)Oc1cccc2c1c(NC(=O)C1CCCO1)nn2Cc1ccccc1 (centres undefined),-5,i,-4%,-7%
Cc1ccc(/C=C/C(=O)OCc2ccc(C#N)cc2)cc1,nt,i,nt,nt
O=C(NCCCN1CCOCC1)c1ccc(-c2ccc(N3CCCCCC3)nc2)cc1,0,25µM*,-17%,52%
Cc1ncc(CO)c(CN2CCC3(Cc4ccccc4CNC3=O)C2)c1O (centres undefined),0,79µM*,-4%,-9%
Cc1ccc2c(c1)NC(=O)C2(O)C(F)(F)F (centres undefined),nt,i,nt,nt
Clc1cc(Cn2nnc(-c3ccccc3Br)n2)cc2c1OCCCO2,nt,i,nt,nt
COCCNC(=O)c1cc(-c2ccc(OC)cc2)nc2c1c(C1CCNC1)nn2C (centres undefined),-2,?,9%,-15%
O=C(c1ccccc1)N1CCCN(Cc2ccc3c(c2)OCO3)c2ccccc21,-15,i,-7%,-10%
Cc1ccc(NC(=O)Cc2n[nH]c(=O)c3ccccc23)c(O)c1,nt,i,nt,nt
Cn1ccc2c(C(=O)NCCc3cnc[nH]3)nc(-c3ccccc3)cc21,7,i,-23%[87.6 µM],44%[87.6 µM]
O=C(CCc1c[nH]c2ccccc12)Nc1ccc(Cl)c(Cl)c1,nt,i,nt,nt
Nc1ncc(C(=O)N[C@@H]2CC[C@@H](N)C2)c(-c2ccccc2)n1,12,22µM*,4%,3%
Cc1nnc2ccc(N3CCC(NC(=O)c4ccc(Cl)cc4)C3)nn12 (centres undefined),3,nt,nt,nt
COC(=O)CNC(=O)C1CCCCN1Cc1ccc(-c2ccsc2)cc1 (centres undefined),5,nt,-3%,-8%

# High-throughput results: PubChem BioAssay, National Center for Advancing Translational Sciences (NCATS)
